Laboratory results published in PubChem BioAssay.
Values without a mark were called inactive.

Experiment: resazurin metabolic signal in A549 cells – cell-based, resazurin fluorescence, 24 h, PK04 Diversity Set, profiling panel (AID 1171); note: test concentration not given here
Conditions: A549 viability, higher = more signal, called active from +8 up or from −8 down

| SMILES | z-score |
| --- | --- |
| Cc1ccc(S[C@]2(C(=O)O)CC(=O)N(Cc3cc(C(F)(F)F)cc(C(F)(F)F)c3)[C@@H]2c2ccc(CO)cc2)cc1 | -0.0055 |
| CC(C)Cc1ccc(CN2CC[C@@H](NC(=O)Nc3ccccc3)C2)cc1 | -2.79 |
| C=CC1c2cc(O)c(OC)cc2CCN1Cc1cc2c(cc1Br)OCO2 (stereo unspecified) | -1.67 |
| O=C1O[C@H](c2ccccc2)[C@H](c2ccccc2)N2[C@H]1[C@@H](C(=O)N1CCN(c3ncccn3)CC1)[C@]1(C(=O)Nc3ccc(C#CC4(O)CCCCCC4)cc31)[C@H]2c1ccc(OCCO)cc1 | 0.746 |
| COC(=O)C(CC#Cc1ccc2c(c1)[C@]1(C(=O)N2)[C@H](c2ccccc2OCCO)N2[C@H](c3ccccc3)[C@H](c3ccccc3)OC(=O)[C@H]2[C@@H]1C(=O)NC[C@H](O)c1ccccc1)C(=O)OC | 0.107 |
| Cc1ccccc1C(O)C1C=CC2C(=O)N(C)C(=O)C2N1N(c1ccccc1)c1ccccc1 (stereo unspecified) | -0.191 |
| CCC[C@@H]1C[C@@]1(CCC)[C@@H](NC(=O)OCc1ccccc1)c1ccc(-c2ccccc2)cc1 | 2.39 |
| CN(C)C(=O)C1N=C(c2ccc(OCCCO)cc2)N(c2ccccc2)O1 (stereo unspecified) | 0.304 |
| O=C1O[C@H](c2ccccc2)[C@H](c2ccccc2)N2[C@H]1[C@@H](C(=O)O)[C@]1(C(=O)Nc3ccc(C#CC4=CCCCC4)cc31)[C@H]2c1ccc(O)cc1 | 0.391 |
| C=CCOC(=O)[C@H]1[C@@H]2C(=O)O[C@@H](c3ccccc3)[C@@H](c3ccccc3)N2[C@@H](c2ccc(OCCOC(=O)[C@H]3C[C@H]4C(=O)N[C@@H](CCCCNC(C)=O)C(=O)N4[C@H]3c3ccc(O)cc3)cc2)[C@]12C(=O)Nc1ccccc12 | 2.07 |
| CN1C(=O)C2C=CC(C(O)c3cccc4ccccc34)N(N3CCCCC3)C2C1=O (stereo unspecified) | 0.294 |
| C=CCOC(=O)[C@H]1[C@@H]2C(=O)O[C@@H](c3ccccc3)[C@@H](c3ccccc3)N2[C@@H](c2ccc(OCCOC(=O)[C@@H]3C[C@@H]4C(=O)N5CCC[C@H]5C(=O)N4[C@@H]3c3ccc(O)cc3)cc2)[C@]12C(=O)Nc1ccc(I)cc12 | -0.273 |
| O=C1C2C=CC(C(O)c3ccccc3)N(Nc3ccccc3F)C2C(=O)N1c1ccccc1 (stereo unspecified) | -0.412 |
| CN(C)c1ccc(C(O)C2C=CC3C(=O)N(c4ccccc4)C(=O)C3N2Nc2ccc([N+](=O)[O-])cc2)cc1 (stereo unspecified) | -0.272 |
| [N-]=[N+]=NCc1ccccc1[C@H]1OC(c2ccc(OCCCO)cc2)=N[C@@]1(CCS(=O)(=O)c1ccccc1)C(=O)N1CCCCC1 | -0.743 |
| C=CCOC(=O)[C@H]1[C@@H]2C(=O)O[C@@H](c3ccccc3)[C@@H](c3ccccc3)N2[C@@H](c2ccc(OCCOC(=O)[C@@H]3C[C@@H]4C(=O)N[C@@H](CCCCNC(C)=O)C(=O)N4[C@@H]3c3ccc(O)cc3)cc2)[C@]12C(=O)Nc1ccc(I)cc12 | -0.389 |
| COc1cc2c(cc1OC)CN(C(=O)[C@@H]1[C@H]3C(=O)O[C@H](c4ccccc4)[C@H](c4ccccc4)N3[C@H](c3ccc(OCCO)cc3)[C@@]13C(=O)Nc1ccc(C#CC4(O)CCCCCC4)cc13)CC2 | 0.36 |
| C=C(/C(=C/C[C@H](OC(C)=O)c1ccccc1OCCO)c1cc(C(=O)OC)ccc1OC)C(C)C | 0.0515 |

| SMILES | z-score |
| --- | --- |
| CCOC(=O)C[C@H]1[C@H](OC(=O)c2cc3ccccc3oc2=O)[C@@H](NC(=O)c2ccc(-c3ccccc3)cc2)c2cc(OCCCO)ccc2N1C(=O)c1ccc2ccccc2n1 | 0.73 |
| CN(C)CCCCNC(=O)[C@@H]1C[C@@H]2C(=O)N[C@@H](Cc3ccccc3)C(=O)N2[C@@H]1c1cccc(OCCO)c1 | -0.0805 |
| COc1ccc([Si](C)(C)[C@@H]2[C@@H](CCO)O[C@]3(C(=O)N(Cc4ccc(N5CCCCC5=O)cc4)c4ccccc43)[C@H]2C)cc1 | -1.78 |
| COCCOC(=O)N1C(=O)[C@@]2(c3cc(C#CC4=CCCCC4)ccc31)[C@H](c1ccccc1OCCO)N1[C@H](c3ccccc3)[C@H](c3ccccc3)OC(=O)[C@H]1[C@@H]2C(=O)Nc1nc2ccccc2s1 | -0.0954 |
| CCCCC(=C=CC[C@@H](O)c1ccccc1OCCO)C[C@@H](O)COCc1ccccc1 | 0.607 |
| Cc1ccc(S[C@]2(C(=O)NCC(F)(F)F)CC(=O)N(Cc3ccccc3)[C@@H]2c2ccc(CO)cc2I)cc1 | 0.589 |
| O=C(NCC(F)(F)F)[C@@H]1c2ccccc2C(=O)N(Cc2cc(F)cc(C(F)(F)F)c2)[C@H]1c1ccc(CO)cc1 | 0.44 |
| C=C(CCCC)/C(=C/C[C@@H](OC(=O)c1ccncc1)c1ccccc1OCCO)c1cnc2ccccc2c1 | -0.488 |
| [N-]=[N+]=Nc1ccccc1C[C@]1(C(=O)N2CCOCC2)N=C(c2ccc(OCCCO)cc2)O[C@H]1c1ccccc1 | 0.0917 |
| CCCNC(=O)[C@@H]1c2ccccc2C(=O)N(C(C)C)[C@H]1c1ccc(CO)cc1 | 0.136 |
| O=C1O[C@H](c2ccccc2)[C@H](c2ccccc2)N2[C@H]1[C@@H](C(=O)Nc1nc3ccccc3s1)[C@]1(C(=O)Nc3ccc(C#CC4(O)CCCCCC4)cc31)[C@H]2c1ccccc1OCCO | -2.21 |
| O=C1OCC=C[C@H]2OC34C=CCN(Cn5nnc6ccccc65)C(=O)[C@H]3N(CCCO)C(=O)[C@@H]4[C@@H]12 (stereo partly specified) | -0.813 |
| COC(=O)[C@@]1(Cc2ccccc2)[C@H]2c3cc(C(=O)N(C)C)n(Cc4c(CO)[nH]cc(C)c4=O)c3C[C@H]2CN1C(=O)c1ccccc1 | -0.25 |
| COC(=O)[C@@]1(Cc2ccc(OC)cc2)[C@H]2c3cc(C(=O)N(C)C)n(Cc4ccc(Cl)c(C(F)(F)F)c4)c3C[C@H]2CN1C(=O)c1ccccc1 | -1.83 |
| C=CCNC(=O)[C@H]1[C@@H]2C(=O)O[C@@H](c3ccccc3)[C@@H](c3ccccc3)N2[C@@H](c2ccc(O)cc2)[C@]12C(=O)N(C(=O)OCCOC)c1ccccc12 | -1.56 |
| CCCCCCCCCCC(O)C1C=CC2C(=O)N(C)C(=O)C2N1NC(=O)OC(C)(C)C (stereo unspecified) | -3.67 |
| NC(N)=NCCCn1cc(CNC(=O)[C@@H](N)Cc2ccccc2)nn1 | -0.414 |
| CCOC(=O)C1CCCCN1 (stereo unspecified) | -0.642 |
